Test results: ChEMBL document CHEMBL1961873, “Compounds: GSK PKIS; Assays: Nanosyn kinase panel” (2012)

Columns and labels:
[1] = molecular target: Tyrosine-protein kinase receptor UFO (Homo sapiens) (UniProt P30530); conditions: at 1 µM
[2] = molecular target: Tyrosine-protein kinase Blk (Homo sapiens) (UniProt P51451); conditions: at 0.1 µM
[3] = molecular target: Tyrosine-protein kinase Blk (Homo sapiens) (UniProt P51451); conditions: at 1 µM
[4] = molecular target: T1, Cytoplasmic tyrosine-protein kinase BMX (Homo sapiens) (UniProt P51813); conditions: at 0.1 µM
T1 sequence (whole entry): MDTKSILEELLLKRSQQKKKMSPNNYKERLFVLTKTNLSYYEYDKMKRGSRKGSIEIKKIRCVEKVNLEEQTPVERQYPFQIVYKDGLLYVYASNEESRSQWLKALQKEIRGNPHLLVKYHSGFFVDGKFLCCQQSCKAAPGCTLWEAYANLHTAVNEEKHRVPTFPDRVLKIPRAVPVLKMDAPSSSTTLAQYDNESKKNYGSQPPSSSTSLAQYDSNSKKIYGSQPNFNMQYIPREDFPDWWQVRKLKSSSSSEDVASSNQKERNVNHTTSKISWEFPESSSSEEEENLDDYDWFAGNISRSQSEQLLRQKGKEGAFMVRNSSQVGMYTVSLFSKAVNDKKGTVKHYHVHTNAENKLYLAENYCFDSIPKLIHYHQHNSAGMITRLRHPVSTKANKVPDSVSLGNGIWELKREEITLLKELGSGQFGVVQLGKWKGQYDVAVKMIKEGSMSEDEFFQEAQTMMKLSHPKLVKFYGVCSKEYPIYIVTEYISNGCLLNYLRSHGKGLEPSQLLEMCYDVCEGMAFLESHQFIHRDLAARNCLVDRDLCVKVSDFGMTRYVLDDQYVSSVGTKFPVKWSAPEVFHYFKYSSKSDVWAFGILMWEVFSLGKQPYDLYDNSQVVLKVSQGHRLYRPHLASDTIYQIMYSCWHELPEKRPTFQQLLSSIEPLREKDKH

[5] = molecular target: T1, Cytoplasmic tyrosine-protein kinase BMX (Homo sapiens); conditions: at 1 µM
[6] = molecular target: Protein-tyrosine kinase 6 (Homo sapiens) (UniProt Q13882); conditions: at 0.1 µM
Chain of Protein-tyrosine kinase 6 (Homo sapiens) (Q13882 whole entry, looked up): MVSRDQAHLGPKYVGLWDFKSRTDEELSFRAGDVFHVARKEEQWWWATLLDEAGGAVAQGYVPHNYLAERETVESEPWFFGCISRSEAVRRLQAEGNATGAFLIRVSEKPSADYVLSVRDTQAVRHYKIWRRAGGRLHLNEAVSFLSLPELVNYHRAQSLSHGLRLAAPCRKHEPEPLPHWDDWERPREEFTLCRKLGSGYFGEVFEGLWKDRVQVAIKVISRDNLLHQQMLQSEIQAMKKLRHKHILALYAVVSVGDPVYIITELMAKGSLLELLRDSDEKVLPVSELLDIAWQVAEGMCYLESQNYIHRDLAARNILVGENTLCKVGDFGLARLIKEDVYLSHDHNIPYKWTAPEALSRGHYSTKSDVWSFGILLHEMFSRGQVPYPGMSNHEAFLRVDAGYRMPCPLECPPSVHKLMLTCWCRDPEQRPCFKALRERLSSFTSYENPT

[7] = molecular target: Protein-tyrosine kinase 6 (Homo sapiens) (UniProt Q13882); conditions: at 1 µM
[8] = molecular target: Tyrosine-protein kinase BTK (Homo sapiens) (UniProt Q06187); conditions: at 0.1 µM
[9] = molecular target: Tyrosine-protein kinase BTK (Homo sapiens) (UniProt Q06187); conditions: at 1 µM
[10] = molecular target: Tyrosine-protein kinase CSK (Homo sapiens) (UniProt P41240); conditions: at 0.1 µM
Chain of Tyrosine-protein kinase CSK (Homo sapiens) (P41240 2-450 limits assumed): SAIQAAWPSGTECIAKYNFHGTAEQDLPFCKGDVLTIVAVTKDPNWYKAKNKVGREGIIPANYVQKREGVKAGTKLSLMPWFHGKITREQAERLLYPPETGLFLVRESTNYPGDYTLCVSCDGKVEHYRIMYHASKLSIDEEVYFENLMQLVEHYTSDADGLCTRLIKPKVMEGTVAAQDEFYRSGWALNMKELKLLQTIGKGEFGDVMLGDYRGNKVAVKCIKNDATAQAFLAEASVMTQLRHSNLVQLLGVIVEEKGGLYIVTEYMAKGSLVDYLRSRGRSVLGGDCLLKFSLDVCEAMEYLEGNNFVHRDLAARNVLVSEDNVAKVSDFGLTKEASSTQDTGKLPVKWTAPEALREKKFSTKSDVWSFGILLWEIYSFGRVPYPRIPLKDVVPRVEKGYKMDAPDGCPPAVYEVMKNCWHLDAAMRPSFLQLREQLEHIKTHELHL

[11] = molecular target: Tyrosine-protein kinase CSK (Homo sapiens) (UniProt P41240); conditions: at 1 µM
[12] = molecular target: T2, Discoidin domain-containing receptor 2 (Homo sapiens) (UniProt Q16832); conditions: at 0.1 µM
T2 sequence (whole entry): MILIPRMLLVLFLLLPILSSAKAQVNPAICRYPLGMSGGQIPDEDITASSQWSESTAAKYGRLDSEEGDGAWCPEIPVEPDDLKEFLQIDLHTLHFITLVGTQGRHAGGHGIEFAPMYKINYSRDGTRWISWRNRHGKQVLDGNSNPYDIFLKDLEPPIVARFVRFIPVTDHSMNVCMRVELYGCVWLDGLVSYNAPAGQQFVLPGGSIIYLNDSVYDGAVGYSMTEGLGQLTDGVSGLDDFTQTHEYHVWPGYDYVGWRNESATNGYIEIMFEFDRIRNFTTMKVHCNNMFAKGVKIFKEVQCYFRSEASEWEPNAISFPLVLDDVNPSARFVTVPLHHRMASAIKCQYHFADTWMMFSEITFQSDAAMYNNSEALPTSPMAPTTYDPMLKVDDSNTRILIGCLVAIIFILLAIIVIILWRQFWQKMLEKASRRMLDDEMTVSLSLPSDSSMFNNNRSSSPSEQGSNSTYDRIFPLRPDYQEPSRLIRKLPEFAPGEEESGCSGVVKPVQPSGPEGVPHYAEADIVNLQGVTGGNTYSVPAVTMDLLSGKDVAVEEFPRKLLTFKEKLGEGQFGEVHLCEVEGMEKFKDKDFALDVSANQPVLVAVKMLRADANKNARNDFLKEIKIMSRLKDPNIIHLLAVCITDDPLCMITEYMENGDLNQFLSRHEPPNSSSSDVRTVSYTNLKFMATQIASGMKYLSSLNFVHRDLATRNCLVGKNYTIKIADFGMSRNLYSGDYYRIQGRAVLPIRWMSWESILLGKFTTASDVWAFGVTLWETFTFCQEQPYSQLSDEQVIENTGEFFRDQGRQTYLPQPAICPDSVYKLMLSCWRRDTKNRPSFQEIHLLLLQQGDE

[13] = molecular target: T2, Discoidin domain-containing receptor 2 (Homo sapiens); conditions: at 1 µM
[14] = molecular target: Epidermal growth factor receptor (Homo sapiens) (UniProt P00533); conditions: at 0.1 µM
Chain of Epidermal growth factor receptor (Homo sapiens) (P00533 whole entry): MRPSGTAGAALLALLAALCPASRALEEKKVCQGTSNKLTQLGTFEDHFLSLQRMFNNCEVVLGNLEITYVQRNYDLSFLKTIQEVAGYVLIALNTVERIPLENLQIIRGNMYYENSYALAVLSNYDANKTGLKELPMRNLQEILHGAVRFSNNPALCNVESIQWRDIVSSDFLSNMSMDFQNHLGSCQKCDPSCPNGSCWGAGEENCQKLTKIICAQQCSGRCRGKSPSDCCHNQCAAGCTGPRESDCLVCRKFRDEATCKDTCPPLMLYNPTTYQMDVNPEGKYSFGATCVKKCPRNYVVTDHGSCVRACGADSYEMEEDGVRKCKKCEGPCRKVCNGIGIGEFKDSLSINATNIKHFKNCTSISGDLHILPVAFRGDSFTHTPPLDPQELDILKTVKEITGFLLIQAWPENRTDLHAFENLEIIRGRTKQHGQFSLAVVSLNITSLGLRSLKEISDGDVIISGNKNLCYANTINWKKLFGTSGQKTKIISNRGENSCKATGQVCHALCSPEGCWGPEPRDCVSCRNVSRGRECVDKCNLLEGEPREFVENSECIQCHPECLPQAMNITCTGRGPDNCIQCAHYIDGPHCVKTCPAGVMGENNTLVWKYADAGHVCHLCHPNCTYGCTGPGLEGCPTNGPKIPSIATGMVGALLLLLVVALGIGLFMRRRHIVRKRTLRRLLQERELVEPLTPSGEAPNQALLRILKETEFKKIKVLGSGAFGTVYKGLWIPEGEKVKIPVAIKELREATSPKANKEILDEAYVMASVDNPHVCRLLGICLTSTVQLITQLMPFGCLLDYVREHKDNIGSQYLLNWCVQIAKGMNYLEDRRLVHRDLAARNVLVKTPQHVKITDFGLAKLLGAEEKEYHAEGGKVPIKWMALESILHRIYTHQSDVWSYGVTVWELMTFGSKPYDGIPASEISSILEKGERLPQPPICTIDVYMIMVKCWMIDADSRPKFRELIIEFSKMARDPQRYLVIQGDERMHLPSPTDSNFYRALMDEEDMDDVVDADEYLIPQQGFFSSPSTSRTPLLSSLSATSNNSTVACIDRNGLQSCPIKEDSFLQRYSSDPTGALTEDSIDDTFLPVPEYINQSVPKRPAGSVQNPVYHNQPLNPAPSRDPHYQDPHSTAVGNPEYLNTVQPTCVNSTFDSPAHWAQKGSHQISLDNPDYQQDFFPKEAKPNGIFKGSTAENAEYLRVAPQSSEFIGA

[15] = molecular target: Epidermal growth factor receptor (Homo sapiens) (UniProt P00533); conditions: at 1 µM
[16] = tested on: Epidermal growth factor receptor (Homo sapiens), P00533 [L858R]; conditions: at 0.1 µM
Chain of Epidermal growth factor receptor (Homo sapiens), P00533 [L858R] (P00533 whole entry L858R): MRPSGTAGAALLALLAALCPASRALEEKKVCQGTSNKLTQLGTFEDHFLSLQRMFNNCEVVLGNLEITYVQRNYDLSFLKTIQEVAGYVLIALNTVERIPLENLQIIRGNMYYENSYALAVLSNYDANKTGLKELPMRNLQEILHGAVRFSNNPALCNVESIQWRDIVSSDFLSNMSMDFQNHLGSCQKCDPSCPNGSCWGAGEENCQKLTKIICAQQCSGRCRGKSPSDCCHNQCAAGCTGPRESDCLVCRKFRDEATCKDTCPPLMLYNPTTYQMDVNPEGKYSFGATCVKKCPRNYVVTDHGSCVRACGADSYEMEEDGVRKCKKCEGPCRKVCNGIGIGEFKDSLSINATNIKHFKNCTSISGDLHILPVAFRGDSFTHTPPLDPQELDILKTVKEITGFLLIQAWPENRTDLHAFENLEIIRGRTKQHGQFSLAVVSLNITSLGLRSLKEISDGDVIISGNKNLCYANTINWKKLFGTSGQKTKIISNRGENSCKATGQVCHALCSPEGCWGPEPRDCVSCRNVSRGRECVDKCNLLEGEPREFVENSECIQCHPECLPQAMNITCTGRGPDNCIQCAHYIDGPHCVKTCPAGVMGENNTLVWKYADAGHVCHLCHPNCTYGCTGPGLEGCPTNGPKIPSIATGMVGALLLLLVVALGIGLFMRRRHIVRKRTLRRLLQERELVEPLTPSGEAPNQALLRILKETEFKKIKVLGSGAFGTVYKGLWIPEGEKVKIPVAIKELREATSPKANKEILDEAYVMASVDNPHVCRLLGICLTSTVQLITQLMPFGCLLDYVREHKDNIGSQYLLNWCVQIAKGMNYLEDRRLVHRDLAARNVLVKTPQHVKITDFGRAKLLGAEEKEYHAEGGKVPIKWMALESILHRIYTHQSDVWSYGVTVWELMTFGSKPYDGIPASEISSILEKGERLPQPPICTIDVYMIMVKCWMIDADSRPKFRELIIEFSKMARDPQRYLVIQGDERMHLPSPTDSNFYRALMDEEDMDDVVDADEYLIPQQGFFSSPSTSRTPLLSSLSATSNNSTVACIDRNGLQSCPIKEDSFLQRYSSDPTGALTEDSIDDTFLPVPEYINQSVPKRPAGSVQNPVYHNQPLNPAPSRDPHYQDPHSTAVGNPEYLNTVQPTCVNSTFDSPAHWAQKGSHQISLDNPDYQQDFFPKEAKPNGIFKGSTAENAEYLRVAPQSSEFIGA

[17] = tested on: Epidermal growth factor receptor (Homo sapiens), P00533 [L858R]; conditions: at 1 µM
[18] = tested on: Epidermal growth factor receptor (Homo sapiens), P00533 [L861Q]; conditions: at 0.1 µM
Chain of Epidermal growth factor receptor (Homo sapiens), P00533 [L861Q] (P00533 whole entry L861Q): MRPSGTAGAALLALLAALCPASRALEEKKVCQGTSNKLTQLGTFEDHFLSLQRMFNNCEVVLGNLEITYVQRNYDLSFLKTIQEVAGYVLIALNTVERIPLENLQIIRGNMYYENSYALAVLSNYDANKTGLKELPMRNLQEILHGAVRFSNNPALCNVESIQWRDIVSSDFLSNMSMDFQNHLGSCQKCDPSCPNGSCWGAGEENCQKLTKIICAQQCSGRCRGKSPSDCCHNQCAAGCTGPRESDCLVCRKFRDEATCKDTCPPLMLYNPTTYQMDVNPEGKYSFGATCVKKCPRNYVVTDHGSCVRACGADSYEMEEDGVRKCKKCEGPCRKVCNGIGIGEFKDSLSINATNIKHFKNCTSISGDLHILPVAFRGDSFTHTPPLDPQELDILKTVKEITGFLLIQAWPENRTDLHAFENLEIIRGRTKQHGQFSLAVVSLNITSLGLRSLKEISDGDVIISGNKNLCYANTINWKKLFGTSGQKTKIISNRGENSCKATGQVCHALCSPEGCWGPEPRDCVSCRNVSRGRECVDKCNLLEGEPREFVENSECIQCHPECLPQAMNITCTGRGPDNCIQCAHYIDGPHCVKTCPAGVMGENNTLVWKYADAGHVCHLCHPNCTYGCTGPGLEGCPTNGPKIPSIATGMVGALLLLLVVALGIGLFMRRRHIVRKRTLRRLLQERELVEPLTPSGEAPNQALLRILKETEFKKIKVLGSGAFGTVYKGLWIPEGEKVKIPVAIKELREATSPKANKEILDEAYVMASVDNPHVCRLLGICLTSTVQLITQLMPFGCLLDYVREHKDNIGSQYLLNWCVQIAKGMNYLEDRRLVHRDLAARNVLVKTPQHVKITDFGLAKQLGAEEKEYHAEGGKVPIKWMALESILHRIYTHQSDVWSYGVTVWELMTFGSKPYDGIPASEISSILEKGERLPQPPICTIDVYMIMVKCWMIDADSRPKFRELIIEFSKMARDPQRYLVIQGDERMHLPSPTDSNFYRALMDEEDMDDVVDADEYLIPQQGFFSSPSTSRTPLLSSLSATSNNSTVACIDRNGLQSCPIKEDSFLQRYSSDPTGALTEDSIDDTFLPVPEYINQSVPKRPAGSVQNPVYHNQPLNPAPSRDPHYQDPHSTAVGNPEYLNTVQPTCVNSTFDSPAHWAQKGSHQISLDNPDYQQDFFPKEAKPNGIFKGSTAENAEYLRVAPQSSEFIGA

[19] = tested on: Epidermal growth factor receptor (Homo sapiens), P00533 [L861Q]; conditions: at 1 µM
[20] = tested on: Epidermal growth factor receptor (Homo sapiens), P00533 [T790M]; conditions: at 0.1 µM

Chain of Tyrosine-protein kinase Blk (Homo sapiens) (P51451 2-505 limits assumed): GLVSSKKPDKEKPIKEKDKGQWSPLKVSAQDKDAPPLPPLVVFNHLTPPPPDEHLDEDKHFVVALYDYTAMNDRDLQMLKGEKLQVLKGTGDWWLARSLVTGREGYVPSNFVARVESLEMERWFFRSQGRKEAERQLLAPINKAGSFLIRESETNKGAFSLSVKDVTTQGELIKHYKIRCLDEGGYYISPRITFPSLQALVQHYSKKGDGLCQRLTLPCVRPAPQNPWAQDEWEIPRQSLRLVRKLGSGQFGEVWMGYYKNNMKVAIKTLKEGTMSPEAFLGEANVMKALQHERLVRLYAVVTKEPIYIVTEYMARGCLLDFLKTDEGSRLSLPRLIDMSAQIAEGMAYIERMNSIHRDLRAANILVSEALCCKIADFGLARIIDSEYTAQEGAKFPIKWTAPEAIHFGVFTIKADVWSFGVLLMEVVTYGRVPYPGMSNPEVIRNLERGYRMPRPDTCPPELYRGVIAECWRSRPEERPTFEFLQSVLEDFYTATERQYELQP

## CCOc1ccc2c(-c3ccnc(Nc4cc(OC)cc(C(F)(F)F)c4)n3)cnn2n1
[1]
  inhibition: -1.43%
[2]
  inhibition: 0.5%
[3]
  inhibition: 4.83%
[4]
  inhibition: -3.75%
[5]
  inhibition: 2.82%
[6]
  inhibition: 1.51%
[7]
  inhibition: 2.17%
[8]
  inhibition: -0.58%
[9]
  inhibition: -0.1%
[10]
  inhibition: -0.12%
[11]
  inhibition: 0.11%
[12]
  inhibition: -0.19%
[13]
  inhibition: 1.4%
[14]
  inhibition: 2.81%
[15]
  inhibition: 5.28%
[16]
  inhibition: 2.28%
[17]
  inhibition: 3.23%
[18]
  inhibition: 1.52%
[19]
  inhibition: 2.39%
[20]
  inhibition: 0.36%

## Cc1cc(O)cc(C)c1/C=C/c1cncc(C(=O)OC(C)(C)C)c1
[1]
  inhibition: -3.72%
[2]
  inhibition: 4.36%
[3]
  inhibition: 21.7%
[4]
  inhibition: 9.3%
[5]
  inhibition: 47.3%
[6]
  inhibition: 18.1%
[7]
  inhibition: 67.5%
[8]
  inhibition: 0.92%
[9]
  inhibition: 12.8%
[10]
  inhibition: 7.62%
[11]
  inhibition: 32.9%
[12]
  inhibition: 1.51%
[13]
  inhibition: 2.49%
[14]
  inhibition: 1.62%
[15]
  inhibition: 5.14%
[16]
  inhibition: 3.7%
[17]
  inhibition: 17%
[18]
  inhibition: 2.25%
[19]
  inhibition: 4.72%
[20]
  inhibition: 0.92%

## CCS(=O)(=O)c1ccc(OC)c(Nc2ncc(-c3cccc(C(C)=O)c3)o2)c1
[1]
  inhibition: -3.61%
[2]
  inhibition: 4.6%
[3]
  inhibition: 35.6%
[4]
  inhibition: -2.05%
[5]
  inhibition: 15.7%
[6]
  inhibition: 4.59%
[7]
  inhibition: 18.7%
[8]
  inhibition: 2.71%
[9]
  inhibition: 8.89%
[10]
  inhibition: 2.68%
[11]
  inhibition: 10.1%
[12]
  inhibition: 3.31%
[13]
  inhibition: 17.9%
[14]
  inhibition: 4.92%
[15]
  inhibition: 9.23%
[16]
  inhibition: 5.11%
[17]
  inhibition: 16.6%
[18]
  inhibition: 5.35%
[19]
  inhibition: 5.8%
[20]
  inhibition: 1.86%

## CN(c1ccc(NC(=O)NCCN2CCOCC2)cc1)c1ccnc(Nc2ccc(CS(C)(=O)=O)cc2)n1
[1]
  inhibition: -4.88%
[2]
  inhibition: 2.89%
[3]
  inhibition: 8.61%
[4]
  inhibition: 0.59%
[5]
  inhibition: 22.6%
[6]
  inhibition: 2.66%
[7]
  inhibition: 8.9%
[8]
  inhibition: 1.05%
[9]
  inhibition: 2.3%
[10]
  inhibition: 3.59%
[11]
  inhibition: 13.1%
[12]
  inhibition: 24.3%
[13]
  inhibition: 76%
[14]
  inhibition: -0.15%
[15]
  inhibition: 1.28%
[16]
  inhibition: 3.77%
[17]
  inhibition: 6.75%
[18]
  inhibition: 2.81%
[19]
  inhibition: 3.82%
[20]
  inhibition: 2.04%

## O=C(O[C@H]1CN[C@H](C#Cc2cc3ncnc(Nc4ccc5c(ccn5Cc5cc(F)ccc5F)c4)c3s2)C1)N1CCOCC1
[1]
  inhibition: -5.54%
[2]
  inhibition: 2.36%
[3]
  inhibition: 8.13%
[4]
  inhibition: 4.47%
[5]
  inhibition: 4.96%
[6]
  inhibition: 3.43%
[7]
  inhibition: 4.9%
[8]
  inhibition: 0.02%
[9]
  inhibition: 2.23%
[10]
  inhibition: 3.21%
[11]
  inhibition: 2.68%
[12]
  inhibition: 2.04%
[13]
  inhibition: 2.8%
[14]
  inhibition: 65.5%
[15]
  inhibition: 76.4%
[16]
  inhibition: 11.2%
[17]
  inhibition: 53.6%
[18]
  inhibition: 22.6%
[19]
  inhibition: 39%
[20]
  inhibition: 20%

## FC(F)(F)CNc1nccc(-c2cnn3ncccc23)n1
[1]
  inhibition: -3.11%
[2]
  inhibition: 1.37%
[3]
  inhibition: 2.35%
[4]
  inhibition: 4.12%
[5]
  inhibition: 2.03%
[6]
  inhibition: -1.25%
[7]
  inhibition: 3.34%
[8]
  inhibition: 0.18%
[9]
  inhibition: 0.42%
[10]
  inhibition: 2.81%
[11]
  inhibition: 0.56%
[12]
  inhibition: 1.12%
[13]
  inhibition: 0.22%
[14]
  inhibition: 1.39%
[15]
  inhibition: 6.21%
[16]
  inhibition: 2.83%
[17]
  inhibition: 0.26%
[18]
  inhibition: 0.58%
[19]
  inhibition: 0.31%
[20]
  inhibition: -0.49%

## c1ccc(-c2n[nH]cc2-c2ccnc(-c3ccc(OCCn4ccnc4)cc3)c2)nc1
[1]
  inhibition: -0.26%
[2]
  inhibition: -0.32%
[3]
  inhibition: 1.78%
[4]
  inhibition: -0.48%
[5]
  inhibition: 0.53%
[6]
  inhibition: 2.69%
[7]
  inhibition: 8.22%
[8]
  inhibition: 0.31%
[9]
  inhibition: -1.64%
[10]
  inhibition: 1%
[11]
  inhibition: 1.94%
[12]
  inhibition: 0.36%
[13]
  inhibition: 1.9%
[14]
  inhibition: 0.25%
[15]
  inhibition: 5.66%
[16]
  inhibition: 1.97%
[17]
  inhibition: 24.5%
[18]
  inhibition: -0.83%
[19]
  inhibition: 5.84%
[20]
  inhibition: -1.24%

## CCS(=O)(=O)c1ccc(OC)c(Nc2ncc(-c3cccc(F)c3)o2)c1
[1]
  inhibition: -5.62%
[2]
  inhibition: 21.3%
[3]
  inhibition: 73.8%
[4]
  inhibition: 1.13%
[5]
  inhibition: 33%
[6]
  inhibition: 9.28%
[7]
  inhibition: 29.8%
[8]
  inhibition: 3.65%
[9]
  inhibition: 28.6%
[10]
  inhibition: 7.64%
[11]
  inhibition: 17.9%
[12]
  inhibition: 5.27%
[13]
  inhibition: 28.3%
[14]
  inhibition: 3.05%
[15]
  inhibition: 9.19%
[16]
  inhibition: 9.54%
[17]
  inhibition: 20.1%
[18]
  inhibition: 4.09%
[19]
  inhibition: 8.2%
[20]
  inhibition: 3.64%

## CNC(=O)c1cncc(/C=C/c2ccccc2C)c1
[1]
  inhibition: -5.59%
[2]
  inhibition: 2.89%
[3]
  inhibition: 6.2%
[4]
  inhibition: 0.93%
[5]
  inhibition: 16.1%
[6]
  inhibition: 4.25%
[7]
  inhibition: 14.5%
[8]
  inhibition: 0.03%
[9]
  inhibition: 1.29%
[10]
  inhibition: 4.87%
[11]
  inhibition: 9.89%
[12]
  inhibition: 0.33%
[13]
  inhibition: 5.42%
[14]
  inhibition: 1.22%
[15]
  inhibition: 3.62%
[16]
  inhibition: 4.66%
[17]
  inhibition: 11.7%
[18]
  inhibition: 3.44%
[19]
  inhibition: 5.67%
[20]
  inhibition: 1.07%
